Drawing on PubChem BioAssay (Tox21), this text covers Potency for 11 molecules.

The structures appear in SMILES notation. Inconclusive results are not listed. Calls of active or inactive are those of the source. Unless noted, calls come from the whole dose curve; as a rule, active = well fitted curve in the direction sought with a large enough effect in the repeat runs; inconclusive = weak or mixed curves; inactive = no such curve, though single readings can be large; an effect the other way counts as inactive or inconclusive.

Test [1] in a line: qHTS assay to identify small molecule agonists of the RXR signaling pathway - cell viability counter screen (AID 1159529). Note: nearly all actives have a fitted effect of over 50% in size. Note: potency is the fitted concentration of half-maximal effect. The gist of the method:
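In this parallel viability measure, GeneBLAzer RXR-alpha HEK 293T cells (2% charcoal-stripped FBS) were given a 5 hr preincubation, treated with compounds 16 hr at 37 C, and read by CellTiter-Glo luminescence.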

A short description of test [2]: qHTS assay to identify small molecule antagonists of the retinoid acid receptor (RAR) signaling pathway - cell viability counter screen (AID 1159551). Note: nearly all actives have a fitted effect of over 35% in size. Note: potency is the fitted concentration of half-maximal effect. The gist of the method:
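C3RL4 RARE-luciferase line; cpds + retinol 1 uM final, 6 h, 37 C/5% CO2; CellTiter-Glo ATP luminescence, 30 min RT.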
(qHTS replaces the single test concentration by a dilution series.)

The nature of test [3]: qHTS assay to identify small molecule antagonists of the retinoic acid receptor (RAR) signaling pathway (AID 1159552; note: nearly all actives have a fitted effect of over 50% in size; note: potency is the fitted concentration of half-maximal effect). The gist of the method:
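C3RL4 RARE-luc cells, overnight plating; retinol 1 uM final added right after compound; 6 hr 37 C; luciferase read at 30 min RT.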

Test [4] can be described thus: qHTS assay to identify small molecule agonists of the retinoic acid receptor (RAR) signaling pathway (AID 1159553). Note: potency is the fitted concentration of half-maximal effect. An outline of the steps:
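RARE-luc C3RL4 cells; overnight attachment 37 C/5% CO2; compound (DMSO) 6 hr; luciferase reagent, 30 min RT; luminescence read-out.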

The target in test [5] is Luciferin 4-monooxygenase (Photinus pyralis) (UniProt P08659). The test can be described thus: qHTS assay to identify small molecule inhibitors of firefly luciferase (AID 1224835). Note: nearly all actives have a fitted effect of over 25% in size. Note: potency is the fitted concentration of half-maximal effect. An outline of the steps: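 Quantitative HTS format; KM concentrations of both substrates. Purified P. pyralis FLuc activity quantified from luminescence images.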
Sequence of Luciferin 4-monooxygenase (Photinus pyralis) (P08659 whole entry, looked up): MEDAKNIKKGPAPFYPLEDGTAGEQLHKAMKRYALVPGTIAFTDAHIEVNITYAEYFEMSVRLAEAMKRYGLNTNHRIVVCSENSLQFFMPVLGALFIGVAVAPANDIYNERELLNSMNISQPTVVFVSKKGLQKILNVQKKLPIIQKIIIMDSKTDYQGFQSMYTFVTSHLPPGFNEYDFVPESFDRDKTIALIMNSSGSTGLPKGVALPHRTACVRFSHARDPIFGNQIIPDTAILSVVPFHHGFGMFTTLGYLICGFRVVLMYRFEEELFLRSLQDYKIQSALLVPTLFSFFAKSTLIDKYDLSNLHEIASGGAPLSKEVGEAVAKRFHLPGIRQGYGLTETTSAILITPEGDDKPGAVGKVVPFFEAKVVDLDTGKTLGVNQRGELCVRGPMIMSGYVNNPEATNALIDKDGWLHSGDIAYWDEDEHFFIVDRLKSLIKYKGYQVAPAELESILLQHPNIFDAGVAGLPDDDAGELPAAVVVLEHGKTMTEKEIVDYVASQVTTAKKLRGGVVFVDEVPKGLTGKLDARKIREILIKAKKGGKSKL
Test [6] in a line: qHTS assay to identify small molecule agonists of the constitutive androstane receptor (CAR) signaling pathway - cell viability counter screen (AID 1224836). Note: nearly all actives have a fitted effect of over 45% in size. Note: potency is the fitted concentration of half-maximal effect. The gist of the method:
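Using CellTiter-Fluor, viability of HepG2 cells harbouring hCAR and CYP2B6-2.2kb was measured following 23 h incubation with a 15-concentration compound series plus PK11195 (0.75 uM final).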

Test [7] can be described thus: qHTS assay to identify small molecule antagonists of the constitutive androstane receptor (CAR) signaling pathway - cell viability counter screen (AID 1224837). Note: nearly all actives have a fitted effect of over 45% in size. Note: potency is the fitted concentration of half-maximal effect. An outline of the steps:
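Read-out: CellTiter-Fluor fluorescence after 23 hr at 37 C/5% CO2. Cells: HepG2 double-stable for hCAR and CYP2B6-2.2kb. Compounds tested at 15 concentrations in the presence of CITCO, final concentration 50 nM.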

Test [8] addresses Nuclear receptor subfamily 1 group I member 3 (Homo sapiens) (UniProt Q14994). The test can be described thus: qHTS assay to identify small molecule antagonists of the constitutive androstane receptor (CAR) signaling pathway (AID 1224838).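 Note: HepG2 cells stably expressing hCAR with CYP2B6 luciferase reporter stimulated by CITCO; nearly all actives have a fitted effect of over 40% in size.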 Note: potency is the fitted concentration of half-maximal effect. An outline of the steps: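 Read-out: ONE-Glo luciferase luminescence after 30 min at room temperature. HepG2-CYP2B6-hCAR double-stable cells, compounds in 15-point titration plus 50 nM CITCO final, 24 h at 37 C/5% CO2.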

Test [9] shares this target. The test can be described thus: qHTS assay to identify small molecule agonists of the constitutive androstane receptor (CAR) signaling pathway (AID 1224839).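 Note: HepG2 cells stably carrying human CAR and a CYP2B6 luciferase reporter; series mostly up to about 92 µM; nearly all actives have a fitted effect of over 15% in size.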 An outline of the steps: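 Double-stable HepG2 cells (hCAR, CYP2B6-2.2kb) seeded 4 h before compound addition. Exposure 24 h with 0.75 uM PK11195 final. Luciferase detected by ONE-Glo.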
Test [10] is described as follows: qHTS assay to identify small molecule antagonists of the estrogen related receptor signaling pathway with the pleiotropic PPARgamma coactivator (PGC) from Tox21 10K library - cell viability counter screen (AID 1224840; active = well fitted cell-killing curve with a large enough effect in the repeat runs, not every such curve was filed as active; note: nearly all actives have a fitted effect of over 40% in size; note: potency is the fitted concentration of half-maximal effect). An outline of the steps:
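Fluorescence read-out of CellTiter-Fluor viability reagent, added after cells had been exposed to compound in DMSO for 17.5 h at 37 C; 30 min development at 37 C/5% CO2. Cells: PGC/ERR line, 2,000/well.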

A short description of test [11]: qHTS assay to identify small molecule antagonists of the estrogen related receptor signaling pathway with the pleiotropic PPARgamma coactivator (PGC) from Tox21 10K library (AID 1224841; call rule not given here; note: actives are mostly falling curves and most rising ones were filed inactive; nearly all actives have a fitted effect of over 50% in size; note: potency is the fitted concentration of half-maximal effect). The gist of the method:
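Luminescence read-out (One-Glo luciferase reagent, 30 min at room temperature) from PGC/ERR cells exposed to DMSO-dissolved test compounds for 18 h at 37 C; cells, 2,000 per well, had been preincubated 6 h before compound transfer.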

Test [12] is described as follows: qHTS assay to identify small molecule agonists of the estrogen related receptor signaling pathway with the pleiotropic PPARgamma coactivator (PGC) from Tox21 10K library (AID 1224842). Note: nearly all actives have a fitted effect of over 15% in size. Note: potency is the fitted concentration of half-maximal effect. An outline of the steps:
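PGC/ERR reporter cells (NTP line) were seeded 2,000 per well, rested 6 h at 37 C/5% CO2, then pin-dosed with compounds in DMSO for 18 h at 37 C; luciferase read by One-Glo luminescence after 30 min at room temperature.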

The target of test [13] is Thyrotropin receptor (Homo sapiens) (UniProt P16473). Description: qHTS assay to identify small molecule agonists of the thyroid stimulating hormone receptor (TSHR) signaling pathway (AID 1224843; calls by dose curve; note: nearly all actives have a fitted effect of over 45% in size). The gist of the method: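 Compounds are titrated over 15 concentrations, in triplicate, onto TSHR-HEK293 cells seeded at 800/well. Plates sit 30 min at room temperature before cAMP-d2 and anti-cAMP cryptate are added; signal is read after a further hour.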
Sequence of Thyrotropin receptor (Homo sapiens) (P16473 whole entry, looked up): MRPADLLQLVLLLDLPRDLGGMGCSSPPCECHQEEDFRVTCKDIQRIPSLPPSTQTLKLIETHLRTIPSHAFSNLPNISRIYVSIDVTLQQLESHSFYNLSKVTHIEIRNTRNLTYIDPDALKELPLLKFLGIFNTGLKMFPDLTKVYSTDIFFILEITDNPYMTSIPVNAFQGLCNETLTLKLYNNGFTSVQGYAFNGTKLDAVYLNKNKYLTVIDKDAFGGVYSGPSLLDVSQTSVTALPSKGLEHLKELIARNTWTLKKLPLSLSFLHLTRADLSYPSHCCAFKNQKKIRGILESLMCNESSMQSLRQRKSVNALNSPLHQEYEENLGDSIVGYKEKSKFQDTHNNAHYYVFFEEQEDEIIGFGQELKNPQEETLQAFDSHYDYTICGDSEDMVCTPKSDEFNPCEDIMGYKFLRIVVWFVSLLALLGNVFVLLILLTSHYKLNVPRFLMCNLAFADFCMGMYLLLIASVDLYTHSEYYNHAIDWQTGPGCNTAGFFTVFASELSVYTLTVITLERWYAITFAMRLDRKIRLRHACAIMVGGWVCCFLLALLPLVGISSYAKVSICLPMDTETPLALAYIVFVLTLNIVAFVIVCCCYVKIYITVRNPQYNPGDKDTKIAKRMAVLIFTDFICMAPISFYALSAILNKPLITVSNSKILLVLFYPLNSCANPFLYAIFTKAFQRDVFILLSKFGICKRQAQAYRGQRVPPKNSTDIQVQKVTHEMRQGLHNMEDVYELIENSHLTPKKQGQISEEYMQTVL

A short description of test [14]: qHTS assay to identify small molecule antagonists of the estrogen related receptor (ERR) signaling pathway from Tox21 library - cell viability counter screen (AID 1224834). Note: nearly all actives have a fitted effect of over 30% in size. The gist of the method:
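Multiplexed viability counter screen in ERR cells: 17.5 h compound exposure at 37 C, CellTiter-Fluor added, 30 min at 37 C/5% CO2, fluorescence read.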

Sequence of Nuclear receptor subfamily 1 group I member 3 (Homo sapiens) (Q14994 whole entry, looked up): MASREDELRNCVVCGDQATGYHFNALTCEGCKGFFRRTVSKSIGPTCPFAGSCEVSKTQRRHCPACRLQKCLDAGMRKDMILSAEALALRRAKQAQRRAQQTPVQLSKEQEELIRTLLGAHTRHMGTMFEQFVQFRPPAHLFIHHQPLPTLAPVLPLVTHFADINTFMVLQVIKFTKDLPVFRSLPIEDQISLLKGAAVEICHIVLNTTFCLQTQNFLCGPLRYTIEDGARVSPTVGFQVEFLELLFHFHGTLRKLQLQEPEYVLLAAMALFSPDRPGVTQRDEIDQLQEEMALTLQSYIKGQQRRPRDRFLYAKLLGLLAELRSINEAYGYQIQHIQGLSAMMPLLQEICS

As to `NC(N)=NN=C(/C=C/c1ccc([N+](=O)[O-])o1)/C=C/c1ccc([N+](=O)[O-])o1`, the Potency in test [1] is 8.49 µM (active); in [2], 13.3 µM (active); in test [3], 7.5 µM (active); in [4] it was 2.11 µM (active); in [5], 27.5 µM (active); in test [6] it was 3.35 µM (active). Besides, the Potency is 2.37 µM (active) in [7], 2.98 µM (active) in test [8], 2.98 µM (active) in [10] and 6.68 µM (active) in test [11]. The Potency result in [9], in [12] and in [13] was “inactive” in each case.

For the molecule `Cn1c(=O)c2c(ncn2CC(O)CO)n(C)c1=O` (stereo unspecified), the Potency entry in test [1], in test [2], in [4], in test [14], in [5] and in [6] was “inactive” each time. The Potency result in test [7], in [8], in [9], in test [10], in [11] and in test [12] was “inactive” throughout. Moreover, the Potency result in [13] was “inactive”.

Consider `O=C(Cl)c1c(Cl)cccc1Cl`, for which the Potency entry in [1], in test [2], in test [3], in test [4], in [14] and in test [5] was “inactive” in each case. Also, the Potency result in [8], in [9], in test [10] and in test [13] was “inactive” each time.

Turning to `Cc1c(Cn2ccnc2)c2ccccc2n1CCC(=O)O`, the Potency result in test [1], in test [2], in test [14], in test [5], in test [6] and in test [10] was “inactive” in each case.

As to `Oc1ccc(C(O)CNCCCCCCNCC(O)c2ccc(O)c(O)c2)cc1O` (stereo unspecified), the Potency result in test [1], in test [2], in [14], in [5], in [7] and in test [8] was “inactive” each time. Further, the Potency result in [10] is “inactive”. For the same molecule, the Potency in test [12] is 7.5 µM (active).

Regarding `Cc1cccc(Oc2ccccc2)c1`, the Potency was 1.9 µM (active) in [1] and 53.1 µM (active) in test [11]. In addition, the Potency result in test [2], in [5], in test [6], in test [7], in test [8] and in test [9] was “inactive” each time. Moreover, the Potency result in test [10], in test [12] and in test [13] was “inactive” each time.

Take `N#CCCNCCC#N`: the Potency entry in test [1], in test [2], in test [5], in test [6], in [8] and in [9] was “inactive” each time. The Potency result in [10] and in test [13] was “inactive” throughout.

For `CCOC(=S)SSC(=S)OCC`, the Potency entry in test [1], in test [2], in [14], in test [6], in test [7] and in [8] was “inactive” each time. Besides, the Potency result in test [9] was “inactive”.

Take `CC(=O)Nc1ccc(/C=N/NC(N)=S)cc1`: the Potency result in test [1], in test [2], in [4], in test [14], in [5] and in test [6] was “inactive” in each case. The Potency entry in test [7], in test [9] and in test [13] was “inactive” each time.

Turning to `CC/C(=C\C(=N/O)C(N)=O)C(C)[N+](=O)[O-]` (stereo unspecified), the Potency entry in test [1], in test [2], in test [5], in [6], in [7] and in test [8] was “inactive” each time. For the same molecule, the Potency result in test [9], in test [10], in test [11], in test [12] and in [13] was “inactive” each time.

For the molecule `COc1ccc(OC)c(OC)c1`, the Potency entry in [1], in test [2], in test [14], in test [5], in test [6] and in [7] was “inactive” in each case. Further, the Potency entry in test [8], in test [9], in [10] and in [13] was “inactive” in each case.
